The full data set covers some 7,900 targets. This sample favours those with a hit. About 0.6% of all pairs of compound and target were hits.
Compound: CCCS(=O)(=O)Nc1ccc(F)c(C(=O)c2c[nH]c3ncc(-c4ccc(Cl)cc4)cc23)c1F [vemurafenib]
Test: log2 fold change, soluble protein after heating vs DMSO (PISA); higher = thermal stabilisation; K562 cells, 10 uM, 30 min; active = over 0.2 and 3.5 SD of the protein, either way, in both replicates (recomputed)
Summary of the method: (§1)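 Soluble protein was defined as the supernatant after 21,000xg for 90 min. It came from K562 cells at 2×10^6 cells/mL given 10 μM compound for 30 min, heated in aliquots for 3 min across 48°C-58°C, pooled, and extracted in PBS with 0.5% NP-40 at 4°C, and was quantified by TMTpro 16plex LC-MS/MS with equalised channel sums. Thermal stability against control samples, from duplicates, is reported as log2 fold change.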

UniProt Q9H0B6, sequence (Q9H0B6 whole entry, looked up): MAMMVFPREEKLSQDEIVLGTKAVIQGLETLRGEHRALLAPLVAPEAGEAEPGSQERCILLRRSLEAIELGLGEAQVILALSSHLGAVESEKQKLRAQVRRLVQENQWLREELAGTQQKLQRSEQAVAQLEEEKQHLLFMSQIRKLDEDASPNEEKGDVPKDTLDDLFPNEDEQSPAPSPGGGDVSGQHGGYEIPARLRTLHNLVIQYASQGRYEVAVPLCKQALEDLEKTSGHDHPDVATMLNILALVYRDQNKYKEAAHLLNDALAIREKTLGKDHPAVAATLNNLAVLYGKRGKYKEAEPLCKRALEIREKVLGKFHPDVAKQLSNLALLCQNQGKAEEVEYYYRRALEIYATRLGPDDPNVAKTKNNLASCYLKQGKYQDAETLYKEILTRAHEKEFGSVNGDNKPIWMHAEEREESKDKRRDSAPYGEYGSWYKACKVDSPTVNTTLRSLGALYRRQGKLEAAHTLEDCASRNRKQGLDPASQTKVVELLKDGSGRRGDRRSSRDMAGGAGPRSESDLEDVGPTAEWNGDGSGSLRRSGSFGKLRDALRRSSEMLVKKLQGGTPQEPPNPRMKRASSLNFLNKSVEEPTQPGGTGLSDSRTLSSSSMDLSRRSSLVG
UniProt P43362, sequence (P43362 whole entry, looked up): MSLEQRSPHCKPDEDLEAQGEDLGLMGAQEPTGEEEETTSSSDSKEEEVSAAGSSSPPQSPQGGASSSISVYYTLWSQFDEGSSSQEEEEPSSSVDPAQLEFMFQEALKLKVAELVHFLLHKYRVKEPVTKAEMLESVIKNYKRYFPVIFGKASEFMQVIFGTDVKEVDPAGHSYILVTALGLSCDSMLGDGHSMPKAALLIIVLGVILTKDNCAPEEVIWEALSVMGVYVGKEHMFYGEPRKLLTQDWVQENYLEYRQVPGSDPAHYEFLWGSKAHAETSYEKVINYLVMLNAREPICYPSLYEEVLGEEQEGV
UniProt Q9H3F6, sequence (Q9H3F6 whole entry, looked up): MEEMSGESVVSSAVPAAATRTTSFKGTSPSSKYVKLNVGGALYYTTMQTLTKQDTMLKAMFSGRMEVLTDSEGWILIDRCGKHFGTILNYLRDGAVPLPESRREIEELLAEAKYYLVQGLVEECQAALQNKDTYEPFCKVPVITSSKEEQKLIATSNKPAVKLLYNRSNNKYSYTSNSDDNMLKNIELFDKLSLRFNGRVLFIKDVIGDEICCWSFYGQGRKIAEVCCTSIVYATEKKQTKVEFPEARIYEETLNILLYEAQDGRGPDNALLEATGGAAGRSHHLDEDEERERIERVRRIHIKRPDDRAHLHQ
UniProt P07948, sequence (P07948 whole entry, looked up): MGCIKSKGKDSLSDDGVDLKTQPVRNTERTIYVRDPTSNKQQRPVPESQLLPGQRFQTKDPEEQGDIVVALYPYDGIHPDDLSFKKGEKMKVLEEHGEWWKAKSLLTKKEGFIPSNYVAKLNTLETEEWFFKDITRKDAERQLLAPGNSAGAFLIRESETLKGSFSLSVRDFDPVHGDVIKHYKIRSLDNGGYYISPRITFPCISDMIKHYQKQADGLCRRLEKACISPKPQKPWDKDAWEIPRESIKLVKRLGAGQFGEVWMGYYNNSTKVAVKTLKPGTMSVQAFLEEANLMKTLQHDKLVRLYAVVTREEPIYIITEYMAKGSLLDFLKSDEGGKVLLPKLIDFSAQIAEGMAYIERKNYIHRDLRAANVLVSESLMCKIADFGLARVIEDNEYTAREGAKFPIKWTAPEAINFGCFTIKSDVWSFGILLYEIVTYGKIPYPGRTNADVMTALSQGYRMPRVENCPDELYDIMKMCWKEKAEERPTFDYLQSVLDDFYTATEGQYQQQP
UniProt P23276, sequence (P23276 whole entry, looked up): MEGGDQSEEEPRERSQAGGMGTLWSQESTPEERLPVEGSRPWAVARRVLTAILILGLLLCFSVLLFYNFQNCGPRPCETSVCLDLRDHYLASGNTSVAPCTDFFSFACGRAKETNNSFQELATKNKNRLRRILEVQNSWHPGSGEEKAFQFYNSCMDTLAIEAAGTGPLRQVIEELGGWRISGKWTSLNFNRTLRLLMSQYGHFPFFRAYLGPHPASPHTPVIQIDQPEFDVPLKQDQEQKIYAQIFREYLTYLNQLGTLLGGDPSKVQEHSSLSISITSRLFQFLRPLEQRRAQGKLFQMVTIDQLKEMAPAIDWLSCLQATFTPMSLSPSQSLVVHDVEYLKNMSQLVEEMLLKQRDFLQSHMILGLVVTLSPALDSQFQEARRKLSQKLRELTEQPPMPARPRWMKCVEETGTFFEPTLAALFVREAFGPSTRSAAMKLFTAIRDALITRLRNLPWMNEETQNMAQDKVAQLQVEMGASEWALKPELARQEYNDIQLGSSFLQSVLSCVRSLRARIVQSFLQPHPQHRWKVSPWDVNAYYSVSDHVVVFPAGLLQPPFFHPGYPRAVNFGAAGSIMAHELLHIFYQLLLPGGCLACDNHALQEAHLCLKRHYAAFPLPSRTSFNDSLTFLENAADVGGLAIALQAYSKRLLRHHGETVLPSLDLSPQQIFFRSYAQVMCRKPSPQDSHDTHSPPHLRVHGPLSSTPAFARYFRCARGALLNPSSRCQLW
UniProt Q03252, sequence (Q03252 whole entry, looked up): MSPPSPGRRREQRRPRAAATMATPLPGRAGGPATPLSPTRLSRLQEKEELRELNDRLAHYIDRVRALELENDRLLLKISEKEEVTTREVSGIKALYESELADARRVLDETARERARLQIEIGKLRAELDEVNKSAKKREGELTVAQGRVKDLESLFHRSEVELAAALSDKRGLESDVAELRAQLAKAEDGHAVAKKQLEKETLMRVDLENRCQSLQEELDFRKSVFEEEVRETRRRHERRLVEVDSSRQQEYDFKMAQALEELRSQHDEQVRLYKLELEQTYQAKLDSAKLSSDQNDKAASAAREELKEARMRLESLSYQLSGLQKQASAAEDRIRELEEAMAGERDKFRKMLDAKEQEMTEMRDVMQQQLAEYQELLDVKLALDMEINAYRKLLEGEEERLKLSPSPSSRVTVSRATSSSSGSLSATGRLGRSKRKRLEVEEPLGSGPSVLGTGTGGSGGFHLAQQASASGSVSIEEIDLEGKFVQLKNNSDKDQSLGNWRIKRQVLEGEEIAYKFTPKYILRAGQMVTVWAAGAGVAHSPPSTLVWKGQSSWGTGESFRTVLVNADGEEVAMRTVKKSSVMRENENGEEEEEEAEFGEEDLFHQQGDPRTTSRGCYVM
UniProt Q9H0C8, sequence (Q9H0C8 whole entry, looked up): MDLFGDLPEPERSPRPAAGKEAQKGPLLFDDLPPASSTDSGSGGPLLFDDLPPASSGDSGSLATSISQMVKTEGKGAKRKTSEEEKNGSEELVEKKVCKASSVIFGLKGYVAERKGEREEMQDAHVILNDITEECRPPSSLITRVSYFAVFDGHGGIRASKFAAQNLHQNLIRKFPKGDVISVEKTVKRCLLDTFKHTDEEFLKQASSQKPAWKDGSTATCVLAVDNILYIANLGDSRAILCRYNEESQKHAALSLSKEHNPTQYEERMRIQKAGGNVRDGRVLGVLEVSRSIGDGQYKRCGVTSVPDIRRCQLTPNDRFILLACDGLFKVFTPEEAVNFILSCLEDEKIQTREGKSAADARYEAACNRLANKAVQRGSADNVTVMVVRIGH
UniProt Q96PC5, sequence (Q96PC5 whole entry, looked up): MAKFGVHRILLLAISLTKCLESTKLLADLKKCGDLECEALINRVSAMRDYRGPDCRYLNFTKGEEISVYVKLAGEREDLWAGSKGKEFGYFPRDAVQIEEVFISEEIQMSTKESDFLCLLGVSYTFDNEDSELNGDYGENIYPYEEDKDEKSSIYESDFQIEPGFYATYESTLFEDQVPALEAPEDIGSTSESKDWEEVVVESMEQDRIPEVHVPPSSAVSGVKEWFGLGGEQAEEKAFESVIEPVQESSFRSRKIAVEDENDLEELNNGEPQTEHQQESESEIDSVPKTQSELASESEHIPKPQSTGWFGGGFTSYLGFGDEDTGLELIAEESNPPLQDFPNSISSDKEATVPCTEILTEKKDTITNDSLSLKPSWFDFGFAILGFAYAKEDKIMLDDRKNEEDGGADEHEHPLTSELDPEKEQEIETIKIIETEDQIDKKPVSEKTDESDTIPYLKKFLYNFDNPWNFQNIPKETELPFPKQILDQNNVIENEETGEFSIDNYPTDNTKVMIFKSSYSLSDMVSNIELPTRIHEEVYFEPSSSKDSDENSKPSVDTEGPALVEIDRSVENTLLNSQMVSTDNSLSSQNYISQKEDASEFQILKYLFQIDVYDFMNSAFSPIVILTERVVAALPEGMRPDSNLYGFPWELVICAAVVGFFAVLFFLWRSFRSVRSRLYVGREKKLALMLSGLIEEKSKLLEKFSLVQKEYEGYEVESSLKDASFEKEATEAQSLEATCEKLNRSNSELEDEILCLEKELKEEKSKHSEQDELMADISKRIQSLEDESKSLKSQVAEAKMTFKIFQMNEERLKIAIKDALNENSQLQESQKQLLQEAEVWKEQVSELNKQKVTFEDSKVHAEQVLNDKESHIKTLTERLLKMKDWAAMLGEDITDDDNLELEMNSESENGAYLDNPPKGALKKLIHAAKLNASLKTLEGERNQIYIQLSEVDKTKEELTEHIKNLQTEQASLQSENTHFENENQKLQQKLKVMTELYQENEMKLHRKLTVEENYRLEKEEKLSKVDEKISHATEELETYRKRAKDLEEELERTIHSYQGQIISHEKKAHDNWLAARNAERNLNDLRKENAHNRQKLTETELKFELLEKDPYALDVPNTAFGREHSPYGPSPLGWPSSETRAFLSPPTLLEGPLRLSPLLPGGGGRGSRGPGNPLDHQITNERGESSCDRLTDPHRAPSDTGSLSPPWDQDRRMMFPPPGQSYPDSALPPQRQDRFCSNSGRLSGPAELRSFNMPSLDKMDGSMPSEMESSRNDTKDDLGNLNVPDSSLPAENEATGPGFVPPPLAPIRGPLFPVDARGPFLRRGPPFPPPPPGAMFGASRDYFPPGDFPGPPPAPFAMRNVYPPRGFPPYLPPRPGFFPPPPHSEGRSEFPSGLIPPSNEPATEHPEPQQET

log2 fold change, inactive:
LTV1 (UniProt Q96GA3) -0.075
LEMD3 (UniProt Q9Y2U8) 0.056
LMNA (UniProt P02545) 0.088
MDC1 (UniProt Q14676) -0.037
MED16 (UniProt Q9Y2X0) -0.017
ILF2 (UniProt Q12905) 0.028
ITIH4 (UniProt Q14624) 0.224
ITPRIP (UniProt Q8IWB1) 0.02
LYN (UniProt P07948) -0.016
IGFBP4 (UniProt P22692) 0.084
MAP2K2 (UniProt P36507) -0.008
KRAS isoform 2 (UniProt P01116) -0.03
LMBRD2 (UniProt Q68DH5) -0.052
LDAH isoform 2 (UniProt Q9H6V9) 0.044
LMNB2 (UniProt Q03252) 0.019
IMMT isoform 2 (UniProt Q16891) -0.006
ILKAP (UniProt Q9H0C8) 0.08
KEL (UniProt P23276) -0.009
LTO1 (UniProt Q8WV07) 0.101
KLC2 (UniProt Q9H0B6) 0.012
MAPK8 isoform 3 (UniProt P45983) 0.027
KCTD10 (UniProt Q9H3F6) -0.013
MED17 (UniProt Q9NVC6) 0.071
LPCAT3 (UniProt Q6P1A2) -0.019
MEPCE (UniProt Q7L2J0) 0.062
LDLR (UniProt P01130) -0.022
ILF3 isoform 7 (UniProt Q12906) -0.036
MICU2 (UniProt Q8IYU8) 0.053
MAN2B2 (UniProt Q9Y2E5) -0.105
LARP7 isoform 3 (UniProt Q4G0J3) 0.027
IKZF1 (UniProt Q13422) 0.044
MFGE8 (UniProt Q08431) -0.028
MAGEA9 (UniProt P43362) -0.031
MAPRE3 (UniProt Q9UPY8) 0.041
MAP4 (UniProt E7EVA0) -0.046
MDN1 (UniProt Q9NU22) 0.02
MIA2 (UniProt Q96PC5) 0.003

Compound: CCCS(=O)(=O)Nc1ccc(F)c(C(=O)c2c[nH]c3ncc(Cl)cc23)c1F
Test: as above
Summary of the method: as §1

log2 fold change, inactive:
LTV1 (UniProt Q96GA3) -0.008
LEMD3 (UniProt Q9Y2U8) 0.005
LMNA (UniProt P02545) 0.014
MDC1 (UniProt Q14676) -0.008
MED16 (UniProt Q9Y2X0) 0.046
ILF2 (UniProt Q12905) -0.042
ITIH4 (UniProt Q14624) 0.012
ITPRIP (UniProt Q8IWB1) 0.061
LYN (UniProt P07948) -0.143
IGFBP4 (UniProt P22692) -0.08
MAP2K2 (UniProt P36507) -0.002
KRAS isoform 2 (UniProt P01116) -0.093
LMBRD2 (UniProt Q68DH5) -0.03
LDAH isoform 2 (UniProt Q9H6V9) 0.024
LMNB2 (UniProt Q03252) 0.045
IMMT isoform 2 (UniProt Q16891) 0.018
ILKAP (UniProt Q9H0C8) 0.082
KEL (UniProt P23276) -0.015
LTO1 (UniProt Q8WV07) 0.027
KLC2 (UniProt Q9H0B6) 0.096
MAPK8 isoform 3 (UniProt P45983) 0.012
KCTD10 (UniProt Q9H3F6) -0.029
MED17 (UniProt Q9NVC6) -0.168
LPCAT3 (UniProt Q6P1A2) 0.036
MEPCE (UniProt Q7L2J0) 0.083
LDLR (UniProt P01130) -0.073
ILF3 isoform 7 (UniProt Q12906) -0.1
MICU2 (UniProt Q8IYU8) 0.183
MAN2B2 (UniProt Q9Y2E5) -0.17
LARP7 isoform 3 (UniProt Q4G0J3) 0.045
IKZF1 (UniProt Q13422) 0.034
MFGE8 (UniProt Q08431) -0.124
MAGEA9 (UniProt P43362) 0.072
MAPRE3 (UniProt Q9UPY8) 0.06
MAP4 (UniProt E7EVA0) -0.002
MDN1 (UniProt Q9NU22) 0.074
MIA2 (UniProt Q96PC5) -0.062
